Test results published in PubChem BioAssay AID1159580 (chemical genetic matrix, 2015).
In all, about 5,500 compounds went through this assay and about 2,000 (36%) were called active. Another 18% or so got no clear call; they are omitted. No stated cut-off is given here; in the data, active means normalized growth mostly below about 0.91 (no sharp cut-off); inconclusive means no clear call, values can overlap the other calls; inactive means mostly above about 0.92. The list shows a part of the results.

Assay: chemical genetic growth profiling, strain panel (AID 1159580);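 further: tested at 20 µM; growth read once vehicle control cultures reached saturation at 30 °C; 1 = growth at the plate median or of vehicle wells; lower values mean less growth of the strain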
Conditions: S. cerevisiae deletion strains, growth OD

Measured: normalized growth

O=c1ccc2ccc(O)c(O)c2o1
inactive: locus YAL021C, strain ccr4, hits give low values 1.01 | locus YAL026C, strain drs2, hits give low values 1.01 | locus YAL030W, strain snc1, hits give low values 1.01 | locus YAL040C, strain CLN3, hits give low values 0.995 | locus YBL061C, strain skt5, hits give low values 1 | locus YBR009C, strain hhf1, hits give low values 1 | locus YBR023C, strain chs3, hits give low values 1 | locus YBR171W, strain sec66, hits give low values 1 | locus YBR231C, strain swc5, hits give low values 0.98 | locus YBR279W, strain paf1, hits give low values 1.01 | locus YCL011C, strain gbp2, hits give low values 1.03 | locus YCL016C, strain dcc1, hits give low values 0.996 | locus YCL061C, strain MRC1 (second series), hits give low values 0.999 | locus YCL069W, strain vba3, hits give low values 1.01 | locus YCR088W, strain abp1, hits give low values 1.01 | locus YDL005C, strain med2, hits give low values 1 | locus YDL040C, strain nat1, hits give low values 1.01 | locus YDR001C, strain nth1, hits give low values 1.02 | locus YDR069C, strain doa4, hits give low values 0.982 | locus YDR137W, strain rgp1, hits give low values 0.982 | locus YDR150W, strain NUM1, hits give low values 0.998 | locus YDR159W, strain sac3, hits give low values 0.966 | locus YDR195W, strain ref2 0.989 | locus YDR297W, strain sur2, hits give low values 1 | locus YDR334W, strain swr1, hits give low values 1.01 | locus YDR335W, strain msn5, hits give low values 1.02 | locus YDR363W, strain ESC2, hits give low values 0.961 | locus YDR392W, strain spt3, hits give low values 0.934 | locus YEL003W, strain gim4, hits give low values 1 | locus YEL037C, strain rad23, hits give low values 1.01 | locus YEL061C, strain CIN8 (second series), hits give low values 1.01 | locus YER002W, strain NOP16, hits give low values 0.996 | locus YER015W, strain faa2, hits give low values 0.999 | locus YER016W, strain bim1, hits give low values 1.02 | locus YER111C, strain swi4, hits give low values 0.999 | locus YER155C, strain BEM2 (second series), hits give low values 1 | locus YFR010W, strain ubp6, hits give low values 1.01 | locus YGL167C, strain pmr1, hits give low values 1.01 | locus YGL173C, strain kem1, hits give low values 1 | locus YGL227W, strain vid30, hits give low values 1.01 | locus YGL240W, strain doc1, hits give low values 0.986 | locus YGL253W, strain hxk2, hits give low values 1.03 | locus YGR078C, strain PAC10, hits give low values 0.994 | locus YGR229C, strain SMI1, hits give low values 1.03 | locus YHR013C, strain ard1, hits give low values 0.997 | locus YHR027C, strain rpn1, hits give low values 1 | locus YHR030C, strain SLT2, hits give low values 0.98 | locus YHR079C, strain IRE1, hits give low values 0.96 | locus YHR142W, strain chs7, hits give low values 1.05 | locus YJL092W, strain hpr5, hits give low values 1.01 | locus YJL095W, strain BCK1 (second series), hits give low values 1 | locus YJL095W, strain BCK1, hits give low values 0.978 | locus YJL115W, strain asf1, hits give low values 1.01 | locus YJL129C, strain trk1, hits give low values 0.999 | locus YJL154C, strain vps35, hits give low values 1.01 | locus YJL164C, strain tpk1, hits give low values 1 | locus YJL166W, strain qcr8, hits give low values 1.02 | locus YJL187C, strain SWE1, hits give low values 1.02 | locus YJR066W, strain TOR1, hits give low values 0.924 | locus YJR075W, strain HOC1, hits give low values 1.05 | locus YKL160W, strain elf1, hits give low values 1 | locus YKR026C, strain gcn3, hits give low values 1.01 | locus YKR091W, strain srl3, hits give low values 1.01 | locus YLL001W, strain dnm1, hits give low values 0.996 | locus YLL026W, hits give low values 1 | locus YLL041C, strain sdh2, hits give low values 1.01 | locus YLR027C, strain aat2, hits give low values 0.993 | locus YLR113W, strain HOG1, hits give low values 1.01 | locus YLR221C, strain rsa3, hits give low values 0.991 | locus YLR258W, strain gsy2, hits give low values 1.01 | locus YLR262C, strain YPT6 (second series), hits give low values 1.02 | locus YLR320W, strain mms22, hits give low values 1.01 | locus YLR342W, strain FKS1, hits give low values 1.01 | locus YLR357W, strain rsc2, hits give low values 1 | locus YLR370C, strain arc18, hits give low values 1.01 | locus YLR384C, strain iki3, hits give low values 0.981 | locus YML120C, strain ndi1, hits give low values 1 | locus YMR058W, strain fet3, hits give low values 1.01 | locus YMR125W, strain sto1, hits give low values 1 | locus YMR129W, hits give low values 1.01 | locus YMR205C, strain PFK2, hits give low values 1.01 | locus YMR231W, strain pep5, hits give low values 0.998 | locus YMR307W, strain GAS1, hits give low values 1.03 | locus YNL071W, strain lat1, hits give low values 1.02 | locus YNL153C, strain GIM3, hits give low values 1.2 | locus YNL175C, strain NOP13, hits give low values 0.974 | locus YNL183C, strain NPR1, hits give low values 0.94 | locus YNL197C, strain WHI3, hits give low values 0.979 | locus YNL209W, strain ssb2, hits give low values 0.994 | locus YNL224C, strain SQS1, hits give low values 0.99 | locus YNL248C, strain rpa49, hits give low values 1.04 | locus YNL322C, strain KRE1 (second series), hits give low values 0.994 | locus YNR049C, strain mso1, hits give low values 0.999 | locus YOR001W, strain rrp6, hits give low values 0.979 | locus YOR070C, strain gyp1, hits give low values 0.991 | locus YOR080W, strain dia2, hits give low values 0.986 | locus YOR083W, strain WHI5 (second series), hits give low values 1.02 | locus YOR083W, strain WHI5, hits give low values 0.999 | locus YOR106W, strain vam3, hits give low values 0.99 | locus YOR231W, strain MKK1, hits give low values 0.966 | locus YOR265W, strain rbl2, hits give low values 1.01 | locus YOR270C, strain vph1, hits give low values 1 | locus YOR290C, strain snf2, hits give low values 0.98 | locus YPL051W, strain arl3, hits give low values 1 | locus YPL078C, strain atp4, hits give low values 1.01 | locus YPL106C, strain sse1, hits give low values 0.967 | locus YPL240C, strain hsp82, hits give low values 1.01 | locus YPL256C, strain CLN2, hits give low values 0.989
